Results filed as inconclusive are left out. Active and inactive are the calls of the source. Unless noted, calls come from the whole dose curve.
Columns and labels:
[1] = biological target: Gonadotropin-releasing hormone receptor (Homo sapiens) (UniProt P30968); assay: Human gonadotropin-releasing hormone receptor (GnRHR) small molecule agonists, calcium flux assay in GnRHR-HEK293 cells (AID 1920063); note: nearly all actives have a fitted effect of over 35% in size; note: potency is the fitted concentration of half-maximal effect
Sequence of Gonadotropin-releasing hormone receptor (Homo sapiens) (P30968 whole entry, looked up): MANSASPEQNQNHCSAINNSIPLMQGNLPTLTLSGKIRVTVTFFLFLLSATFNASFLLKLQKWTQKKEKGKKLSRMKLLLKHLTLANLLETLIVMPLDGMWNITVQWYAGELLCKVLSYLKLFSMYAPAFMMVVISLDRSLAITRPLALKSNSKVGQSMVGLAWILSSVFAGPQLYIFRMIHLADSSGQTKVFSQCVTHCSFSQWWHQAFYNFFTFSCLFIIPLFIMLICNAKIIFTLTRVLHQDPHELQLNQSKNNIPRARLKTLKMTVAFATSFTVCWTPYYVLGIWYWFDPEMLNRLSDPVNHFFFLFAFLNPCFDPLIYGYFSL
How it was run: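 Fluorescence kinetics (480 nm excitation, 540 nm emission; 3 min, 1 s steps) report calcium mobilisation in human GnRHR-HEK293 cells in agonist mode. Dye incubation: 1 h, 37 C.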

[2] = biological target: KiSS-1 receptor (Homo sapiens) (UniProt Q969F8); assay: Human kisspeptin (KISS1R) small molecule agonists, calcium flux assay in KISS1R-HEK293 cells (AID 1920064; active = well fitted activation curve with a large enough effect in the repeat runs)
Sequence of KiSS-1 receptor (Homo sapiens) (Q969F8 whole entry, looked up): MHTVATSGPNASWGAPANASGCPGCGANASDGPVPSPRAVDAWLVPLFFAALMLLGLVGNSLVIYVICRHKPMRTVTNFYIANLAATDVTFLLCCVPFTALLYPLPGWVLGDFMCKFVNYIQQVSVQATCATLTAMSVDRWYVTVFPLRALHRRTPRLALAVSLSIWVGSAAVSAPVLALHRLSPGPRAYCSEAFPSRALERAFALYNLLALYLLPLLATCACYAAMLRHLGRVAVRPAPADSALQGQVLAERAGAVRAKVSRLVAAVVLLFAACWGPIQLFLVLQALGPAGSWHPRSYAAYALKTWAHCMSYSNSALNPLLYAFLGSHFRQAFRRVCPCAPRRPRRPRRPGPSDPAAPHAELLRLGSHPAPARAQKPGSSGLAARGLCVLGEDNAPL
How it was run: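 Measures KISS1R agonism through calcium-sensitive dye fluorescence in stably transfected HEK293 cells, read for 3 min after pin-tool compound delivery; 15-point titrations in triplicate.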

[3] = G protein-coupled receptor (GPCR) small molecule agonists, calcium flux assay: HEK293 wild type cell line counter screen (AID 1920065)
How it was run: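 Readout: fluorescence at 480 nm excitation/540 nm emission, sampled at 1 s intervals for 3 min. Cells had been cultured 18 h, then dye-loaded 1 h at 37 C before compound or ATP addition.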

[4] = p53 small molecule agonists, cell-based qHTS assay with human liver microsomes (AID 1963577);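 note: p53 response element beta-lactamase reporter cells with liver microsomes plus NADPH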
How it was run: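 p53RE-bla cells; 5 h settle, 37 C/5% CO2; cpd + HLM 0.5 mg/mL + NADPH 0.5 mg/mL (final); 16 h 37 C; LiveBLAzer 2 h RT dark; fluorescence readout.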

[5] = p53 small molecule agonists, cell-based qHTS assay with rat liver microsomes (AID 1963578)
How it was run: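 Rat liver microsome activation: microsomes 0.5 mg/mL, NADPH 0.5 mg/mL final; p53RE-bla cells, 16 h 37 C; LiveBLAzer readout, 2 h RT dark.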

[6] = p53 small molecule agonists, cell-based qHTS assay with human liver microsomes: qHTS cell viability counter screen (AID 1963579); note: nearly all actives have a fitted effect of over 45% in size
How it was run: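 Luminescent CellTiter-Glo read-out, 30 min at room temperature, gauged cytotoxicity in p53RE-bla cells exposed 16 h at 37 C to DMSO-dissolved compounds with metabolic activation by human liver microsomes and NADPH, each 0.5 mg/mL final.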

[7] = p53 small molecule agonists, cell-based qHTS assay with rat liver microsomes: qHTS cell viability counter screen (AID 1963580); note: nearly all actives have a fitted effect of over 45% in size
How it was run: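 Viability is assessed in parallel with the p53 reporter read: HCT-116 p53RE-bla cells receive compounds plus rat microsomes and NADPH (0.5 mg/mL final apiece), incubate 16 h at 37 C, and then CellTiter-Glo luminescence is recorded.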

[8] = p53 small molecule agonists, cell-based qHTS assay: qHTS cell viability counter screen (AID 1963581); note: nearly all actives have a fitted effect of over 45% in size
How it was run: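 In the same plates used for the p53 bla reporter, HCT-116 cells given compounds for 16 h at 37 C received CellTiter-Glo; luminescence was recorded 30 min later at room temperature.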

[9] = p53 small molecule agonists, cell-based qHTS assay (AID 1963582; active = well fitted activation curve with a large enough effect in the signal ratio in the repeat runs, not every such curve was filed as active; the % refers to the signal ratio)
How it was run: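 Compounds are pin-transferred in DMSO onto p53RE-bla cells and incubated 16 h at 37 C. The B/G FRET beta-lactamase substrate is then applied for 2 h at RT and fluorescence recorded.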

[10] = biological target: 5-hydroxytryptamine receptor 2A (Homo sapiens) (UniProt P28223); assay: 5-hydroxytryptamine receptor 2A (HTR2A) small molecule antagonists, cell-based qHTS assay (AID 1963586); note: nearly all actives have a fitted effect of over 45% in size; note: potency is the fitted concentration of half-maximal effect
Sequence of 5-hydroxytryptamine receptor 2A (Homo sapiens) (P28223 whole entry, looked up): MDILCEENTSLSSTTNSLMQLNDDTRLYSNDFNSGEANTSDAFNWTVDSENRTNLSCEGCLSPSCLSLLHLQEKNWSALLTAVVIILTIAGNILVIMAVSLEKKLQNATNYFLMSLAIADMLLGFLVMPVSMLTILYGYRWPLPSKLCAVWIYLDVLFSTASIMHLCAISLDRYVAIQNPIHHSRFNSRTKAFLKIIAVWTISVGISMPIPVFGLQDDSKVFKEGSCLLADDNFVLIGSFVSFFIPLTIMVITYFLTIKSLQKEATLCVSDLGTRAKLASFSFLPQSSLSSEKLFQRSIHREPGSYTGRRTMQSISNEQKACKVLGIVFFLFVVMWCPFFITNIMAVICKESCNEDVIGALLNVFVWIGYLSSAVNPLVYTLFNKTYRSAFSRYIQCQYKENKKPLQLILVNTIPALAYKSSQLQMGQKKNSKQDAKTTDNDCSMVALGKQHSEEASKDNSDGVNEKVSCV
How it was run: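 Antagonist-mode intracellular calcium assay: DOI (4 nM) added after 5 min compound pre-incubation at room temperature to dye-loaded HTR2A-CHO cells. Fluorescence followed for 3 min, sampled every second.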

[11] = biological target: 5-hydroxytryptamine receptor 2A (Homo sapiens) (UniProt P28223); assay: 5-hydroxytryptamine receptor 2A (HTR2A) small molecule agonists, cell-based qHTS assay (AID 1963587); note: nearly all actives have a fitted effect of over 30% in size; note: potency is the fitted concentration of half-maximal effect
How it was run: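 CHO cells stably expressing human HTR2A, plated 18 h, loaded with calcium dye 1 h at 37 C. Agonist mode: compounds added and intracellular calcium fluorescence recorded kinetically for 2 min at 1 sec intervals.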

[12] = biological target: Muscarinic acetylcholine receptor M1 (Homo sapiens) (UniProt P11229); assay: Cholinergic receptor muscarinic 1 (CHRM1) small molecule antagonists, cell-based qHTS assay (AID 1963588); note: nearly all actives have a fitted effect of over 40% in size; note: potency is the fitted concentration of half-maximal effect
Sequence of Muscarinic acetylcholine receptor M1 (Homo sapiens) (P11229 whole entry, looked up): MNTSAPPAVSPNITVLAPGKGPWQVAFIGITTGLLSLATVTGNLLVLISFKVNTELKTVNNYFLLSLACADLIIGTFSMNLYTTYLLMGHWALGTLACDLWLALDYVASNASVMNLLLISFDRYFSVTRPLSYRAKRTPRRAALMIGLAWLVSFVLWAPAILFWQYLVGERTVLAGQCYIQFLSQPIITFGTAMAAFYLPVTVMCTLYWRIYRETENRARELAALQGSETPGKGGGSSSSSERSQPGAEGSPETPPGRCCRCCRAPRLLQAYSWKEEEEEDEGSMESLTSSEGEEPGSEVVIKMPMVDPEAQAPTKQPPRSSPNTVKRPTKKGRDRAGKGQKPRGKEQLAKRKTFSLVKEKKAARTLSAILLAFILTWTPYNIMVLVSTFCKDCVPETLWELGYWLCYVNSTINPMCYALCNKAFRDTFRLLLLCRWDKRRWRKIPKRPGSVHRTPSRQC
How it was run: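 CHRM1-CHO calcium-flux assay, antagonist mode. Cells were seeded 18 h, dye-loaded 1 h at 37 C and given compound for 5 min at RT, then acetylcholine was added at 50nM. FDSS fluorescence was read 3 min; 15 concentrations, three runs.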

[13] = cAMP Responsive Elements (CRE) small molecule agonists, cell-based qHTS assay (AID 1963590)
How it was run: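 Cell line: CRE-bla HEK 293T; medium DMEM/10% dialyzed FBS/0.1 mM NEAA/1 mM pyruvate/25 mM HEPES; 3 h compound exposure; beta-lactamase FRET readout after 2 h substrate loading at RT.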

[14] = cAMP Responsive Elements (CRE) small molecule antagonists, cell-based qHTS assay (AID 1963591; active = well fitted inhibition curve with a large enough effect in the signal ratio in the repeat runs, not every such curve was filed as active; the % refers to the signal ratio)
How it was run: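 Inhibition of NKH477-driven (0.25 uM final) CRE-beta-lactamase signal in HEK293T cells, 3 h compound exposure at 37 °C, detected by FRET substrate fluorescence.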

[15] = biological target: Beta-2 adrenergic receptor (Homo sapiens) (UniProt P07550); assay: Adrenergic beta2 receptor (ADRB2) small molecule antagonists, cell-based qHTS assay (AID 1963592); note: series mostly up to about 92 µM; nearly all actives have a fitted effect of over 50% in size
Sequence of Beta-2 adrenergic receptor (Homo sapiens) (P07550 whole entry, looked up): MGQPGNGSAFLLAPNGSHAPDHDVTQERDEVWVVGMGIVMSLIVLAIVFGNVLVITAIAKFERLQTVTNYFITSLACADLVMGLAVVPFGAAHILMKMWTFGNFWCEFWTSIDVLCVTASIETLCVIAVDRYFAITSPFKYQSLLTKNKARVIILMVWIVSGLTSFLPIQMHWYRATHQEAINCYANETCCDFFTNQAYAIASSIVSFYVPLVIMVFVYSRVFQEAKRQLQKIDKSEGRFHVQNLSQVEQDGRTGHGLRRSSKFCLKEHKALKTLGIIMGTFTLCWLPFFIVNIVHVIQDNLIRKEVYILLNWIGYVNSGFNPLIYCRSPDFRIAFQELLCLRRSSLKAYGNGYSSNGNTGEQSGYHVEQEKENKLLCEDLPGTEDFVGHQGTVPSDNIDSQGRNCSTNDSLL
How it was run: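 Cells (CHO, stable ADRB2 overexpression) incubated 18-20hr at 37C; compounds added from DMSO; agonist mix (1nM isoproterenol, 100uM IBMX, 25uM Ro-20-1724) added; 0.5hr RT; d2-cAMP and anti-cAMP-cryptate added; 1hr RT; 665/615 nm read.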

[16] = biological target: D(2) dopamine receptor (Homo sapiens) (UniProt P14416); assay: Dopamine D2 receptor (DRD2) small molecule antagonists, cell-based qHTS assay (AID 1963595; active = well fitted inhibition curve with a large enough effect in the signal ratio in the repeat runs, with a control signal flat; the % refers to the signal ratio; note: potency is the fitted concentration of half-maximal effect)
Sequence of D(2) dopamine receptor (Homo sapiens) (P14416 whole entry, looked up): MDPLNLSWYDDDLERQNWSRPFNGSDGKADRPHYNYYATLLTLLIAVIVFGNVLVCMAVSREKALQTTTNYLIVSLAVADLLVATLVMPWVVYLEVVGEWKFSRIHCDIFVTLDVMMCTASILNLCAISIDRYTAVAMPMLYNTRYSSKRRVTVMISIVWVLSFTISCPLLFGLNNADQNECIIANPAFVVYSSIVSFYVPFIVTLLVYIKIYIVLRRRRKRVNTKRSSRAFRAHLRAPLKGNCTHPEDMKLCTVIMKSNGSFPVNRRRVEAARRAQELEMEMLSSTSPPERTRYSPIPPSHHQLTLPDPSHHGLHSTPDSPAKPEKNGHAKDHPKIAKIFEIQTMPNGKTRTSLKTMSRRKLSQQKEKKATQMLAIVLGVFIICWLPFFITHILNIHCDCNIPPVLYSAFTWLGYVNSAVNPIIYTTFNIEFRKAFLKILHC
How it was run: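 DRD2-HEK293; 0.1 mM Ro20-1724; cpd 10 min RT; NKH477 200 nM + quinpirole 12 nM, 30 min RT; HTRF cAMP (cAMP-d2/anti-cAMP cryptate), 665/620 nm ratio after 1 h.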

[17] = biological target: Muscarinic acetylcholine receptor M1 (Homo sapiens) (UniProt P11229); assay: Cholinergic receptor muscarinic 1 (CHRM1) small molecule agonists, cell-based qHTS assay (AID 1963589); note: nearly all actives have a fitted effect of over 35% in size
How it was run: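 Each compound was tested at 15 concentrations across three independent runs on dye-loaded CHO cells stably expressing human CHRM1, reading intracellular calcium fluorescence kinetically at 1 sec intervals.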

[18] = biological target: Beta-2 adrenergic receptor (Homo sapiens) (UniProt P07550); assay: Adrenergic beta2 receptor (ADRB2) small molecule agonists, cell-based qHTS assay (AID 1963593);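 note: CHO cells stably overexpressing human ADRB2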
How it was run: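 CHO cells stably over-expressing ADRB2 were plated overnight at 37C, then dosed with compounds plus a stimulation mix containing 100uM IBMX and 25uM Ro-20-1724 for 0.5hr at room temperature. cAMP was measured by HTRF competition, 1hr.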

[19] = biological target: D(2) dopamine receptor (Homo sapiens) (UniProt P14416); assay: Dopamine D2 receptor (DRD2) small molecule agonists, cell-based qHTS assay (AID 1963594); note: nearly all actives have a fitted effect of over 35% in size
How it was run: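 HEK293 cells stably expressing human DRD2, pre-treated with PDE inhibitor Ro20-1724 (0.1 mM final) and compound 10 min at room temperature, then stimulated with NKH477 (200nM […]) for 30 min. cAMP read by HTRF (665/620 nm).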

Measured: Potency

C[C@@H]1CC[C@H]2C(C)(C)[C@H]3C[C@@]12CC[C@@]3(C)O
active: [11] 48.9 µM
not listed: [17] | [18] | [19]
inactive: all other assays above

CCCCCCCCCc1ccc(OCCOCCO)cc1
active: [1] 13 µM | [10] 5.58 µM | [11] 20.5 µM | [16] 25.6 µM
not listed: [9] | [12] | [13] | [14]
inactive: all other assays above

Nc1ccc(N=Nc2ccccc2)c(N)c1
active: [12] 23.2 µM
not listed: [7] | [10] | [15] | [16] | [18] | [19]
inactive: all other assays above

C=C(C)C(=O)OCC(O)COc1ccc(C(C)(C)c2ccc(OCC(O)COC(=O)C(=C)C)cc2)cc1 (stereo not drawn)
not listed: [6] | [9] | [10] | [13] | [14] | [15] | [18]
inactive: all other assays above

O=[N+]([O-])C1(Br)COCOC1
active: [1] 38.9 µM
not listed: [7] | [8] | [9] | [11]
inactive: all other assays above

CCCCCCCCC(CCCCCC)C(=O)O (stereo not drawn)
not listed: [7] | [18]
inactive: all other assays above

COC(=O)C1=C(C)NC(C)=C(C(=O)OCCCN2CCC(c3ccccc3)(c3ccccc3)CC2)C1c1cccc([N+](=O)[O-])c1 (stereo not drawn)
not listed: [9] | [13] | [14] | [18]
inactive: all other assays above

Source: PubChem BioAssay (Tox21)
